A selection: hits, their analogues and other compounds. The true share with any hit is near 12%.
USP17 block = inhibitors of human USP17 deubiquitinase; A8MUK1; purified USP17, Ub-rhodamine cleavage fluorescence, 3 h; inhibition, % at 50 µM; actives 6.5% (n = 47,000)
USP30 inh = blocks human USP30 ubiquitin-rhodamine cleavage. Q70CQ3. purified USP30, Ub-rhodamine cleavage fluorescence. inhibition, % at 25 µM. actives 5.3% (n = 47,000)
USP28 inh = blocks human USP28 ubiquitin-rhodamine cleavage; Q96RU2; purified USP28, Ub-rhodamine cleavage fluorescence, 30 min; inhibition, % at 25 µM; actives 3% (n = 47,000)
OTUD3 block = blocks human OTUD3 ubiquitin-rhodamine cleavage; actives 0.7% (n = 47,000); purified OTUD3, Ub-rhodamine fluorescence, 2 h; inhibition, % at 25 µM
Target sequence (Q5T2D3 whole entry, looked up): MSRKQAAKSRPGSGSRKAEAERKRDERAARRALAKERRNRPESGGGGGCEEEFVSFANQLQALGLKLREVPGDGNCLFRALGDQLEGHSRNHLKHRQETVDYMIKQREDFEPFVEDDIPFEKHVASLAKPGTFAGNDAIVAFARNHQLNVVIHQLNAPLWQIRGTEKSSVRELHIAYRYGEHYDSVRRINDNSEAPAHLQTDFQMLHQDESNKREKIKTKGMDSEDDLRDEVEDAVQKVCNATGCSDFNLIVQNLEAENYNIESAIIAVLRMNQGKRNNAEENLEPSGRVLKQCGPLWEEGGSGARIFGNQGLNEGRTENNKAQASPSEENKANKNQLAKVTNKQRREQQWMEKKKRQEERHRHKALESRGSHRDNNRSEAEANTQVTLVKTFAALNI
* = called active by the depositor; / = not tested or not shown. No stated cut-off is given here; in the data, active means inhibition above about 30%; inactive means the rest.

SMILES | USP17 block | USP30 inh | USP28 inh | OTUD3 block
O=C(NCc1cc2ccccc2[nH]1)c1ccc(COc2ccc(Br)cc2)cc1 | 9 | -58 | 18 | -20
CCCCCCCC/C=C\CCCCCCCc1cc(O)cc(O)c1C(=O)O | 7 | 29 | 0 | 6
O=C(NCC1CCCO1)c1cn(Cc2ccccc2)nc1-c1cccnc1 (stereo unspecified) | 0 | -10 | -9 | 1
O=C1C(NS(=O)(=O)Cc2cccc(F)c2)CCN1c1ccc(F)cc1 (stereo unspecified) | 43* | -3 | 11 | -3
O=C(Nc1ncc2c(n1)CC(c1ccc(Cl)cc1)CC2=O)c1ccco1 (stereo unspecified) | 15 | -1 | 4 | -3
Cc1nn(CC(=O)NCc2ccc(F)cc2)c(C)c1S(=O)(=O)NC(C)(C)C | -4 | -12 | -7 | -6
O=C(NCCc1ccc(Cl)cc1)c1cc2ccccc2s1 | 13 | 28 | 12 | 7
O=C(OCC(=O)N1CCCc2ccccc21)c1c(F)cccc1Cl | 10 | 31* | 24 | 13
CCn1c(=O)c(C(=O)Nc2ccc(Br)cc2)nc2ccccc21 | 34* | -10 | -2 | -1
O=C(Oc1ccc(-c2csnn2)cc1)C1CC1 | / | 0 | 0 | -4
COCc1cc(Sc2ccc(OC)cc2)nc(-c2ccccc2)n1 | 1 | 3 | 0 | 3
COc1ccc2cc(C(=O)N3CCC(C(C)C(=O)NCc4ccccc4F)CC3)[nH]c2c1 (stereo unspecified) | 5 | 17 | 0 | 0
O=C(Nc1ccccc1)c1ccnc(Nc2ccc(F)cc2)c1 | 30* | 7 | 9 | 2
O=C(c1cscn1)N1CCC2(CN(Cc3ccccc3Cl)C2)C1 | -2 | -11 | -9 | -6
COCCn1cnc2c1c(=O)n(CC(=O)NCc1ccccc1OC)c(=O)n2Cc1ccccc1 | 31* | 45* | 10 | 17
COc1ccc(CNC(=O)CNc2cc(C)nc3nc(-c4cccnc4)nn23)cc1 | 5 | 31* | -10 | 21
CCOc1ccc(-c2ccc3nnc(SCC(=O)Nc4ccc(F)cc4)n3n2)cc1 | / | 33* | -4 | -4
Cc1cccc(NC(=O)c2ccc(N3CCCC3)nn2)c1 | -9 | 32* | 12 | 0
CCN1CCc2nc(NC(=O)CCCOc3ccc(C(C)=O)cc3)sc2C1 | 44* | 36* | 13 | 7
Cc1ccc(C)c(S(=O)(=O)N2CCC3(CC2)NC(=O)c2ccccc2N3)c1 | 59* | 20 | 5 | 10
CC1=C(C(=O)Nc2ccc(C)cc2)C(c2ccncc2)n2c(nc3ccccc32)N1 (stereo unspecified) | -7 | 1 | 1 | -19
O=C(CSc1nc2cc(C(F)(F)F)ccc2s1)NCC(=O)c1ccccc1 | 91* | 0 | 5 | -8
Cn1nc(-c2ccccc2)c(C#N)c1Sc1ccc(F)cc1 | 7 | 6 | 26 | 4
CCc1cccc(-n2nnnc2N2CCN(C(=O)Nc3ccc(F)cc3)CC2)c1 | / | -17 | -1 | -2
COc1ccc(NC(=O)N2CCn3cccc3C2c2ccc(F)cc2)cc1OC (stereo unspecified) | -47 | -183 | -28 | -34
SMILES | USP17 block | USP30 inh | USP28 inh | OTUD3 block
Cc1c2c(nc3ccccc13)-c1ccccc1CC2 | 5 | -22 | 55* | 7
COc1ccccc1OC(C)C(=O)Nc1ccc2c(c1)NC(=O)CO2 (stereo unspecified) | -18 | 3 | -3 | -10
COc1ccc(Cn2cnc3c([nH]c4ccc(Br)cc43)c2=O)cc1 | 61* | -13 | -24 | -20
CCc1ccc(-c2noc(-c3cn(C)c4cc(N5CCOCC5)c(F)cc4c3=O)n2)cc1 | 19 | 15 | 3 | 1
N#Cc1cnn2ccc(-c3ccc4c(c3)CCC4)nc12 | 34* | / | / | -1
COc1cc2ncn(CC(=O)N[C@@H](Cc3ccccc3)C(=O)O)c(=O)c2cc1OC | -9 | 0 | -5 | 0
COc1ccc(C(=O)/C=C\c2cn(CCC(=O)O)nc2-c2ccc(OC)c(OC)c2)cc1 | -4 | 14 | 9 | 16
COc1cccc(NC(=O)Cc2sc(Nc3cc(C)cc(C)c3)nc2O)c1 | 62* | 0 | 4 | 5
CN1C(=O)c2ccccc2C1(Nc1cccnc1)c1ccccc1 (stereo unspecified) | 13 | 20 | 6 | 14
Cc1cc(C)n(-c2cccc(C(=O)Nc3ccc4c(c3)CCN4S(C)(=O)=O)c2)n1 | 8 | -10 | 80* | 0
O=C(CCCc1c[nH]c2ccccc12)N1CCN(C(=O)c2ccc(Cl)cc2Cl)CC1 | 3 | 7 | 2 | -1
COCC(=O)N1C2CCC(O)(CC2)C1CN1CCOCC1 (stereo unspecified) | 19 | 18 | 2 | 9
COc1ccc(-c2nc(-c3ccc(=O)[nH]c3)no2)c(C)c1 | -45 | -155 | -36 | -17
CCOC(=O)C1=C(CN2CCN(c3ccc(F)cc3)CC2)NC(=O)NC1c1ccc(OC)cc1 (stereo unspecified) | 36* | 34* | -2 | 0
Cc1cc(C)c(NC(=O)/C=C/c2ccc3ccccc3n2)c(C)c1 | 34* | -140 | -58 | -40
COc1c(O)c2c(c3cc(C(=O)O)[nH]c13)CCN2C(N)=O | 37* | 15 | 14 | 12
COc1ccc(NC(=O)c2ccc3ccnc(N4CCN(c5ccc(OC)cc5)CC4)c3c2)cc1 | 47* | -16 | -8 | -8
CCCN(C(=O)[C@H]1[C@@H]2C[C@@H]3[C@H]1C(=O)O[C@@H]3C2)c1ccccc1F | -1 | 10 | -6 | -1
O=C(Nc1cccc(OC(=O)c2ccc(Cl)cc2)c1)c1ccc(Cl)cc1 | 63* | -3 | 4 | 3
O=S(=O)(Nc1ccc2oc(-c3ccncc3)nc2c1)c1ccccc1 | 55* | 30* | 32* | 16
COc1ccc(C(=O)NC2(Cc3ccccc3)N=C3C(C)=CC=CN3C2=O)cc1 (stereo unspecified) | 19 | 9 | 12 | 16
CCN(Cc1ccccc1)S(=O)(=O)c1ccc(C(=O)Nc2sccc2C(N)=O)cc1 | 43* | / | / | 0
Cc1ccccc1NC(=O)C(NS(=O)(=O)c1ccc2c(c1)OCCO2)C(C)C (stereo unspecified) | 40* | 7 | 0 | -10
COc1ccc(-c2cc(C(F)F)n3ncc(C(=O)Nc4ccc5c(c4)OCCO5)c3n2)cc1 | 11 | 56* | 5 | 2
O=[N+]([O-])c1ccc(NCc2ccc(-c3cccs3)s2)nc1 | 16 | -15 | 65* | -10
O=C(CSc1ccc2nnc(CCNC(=O)c3ccccc3)n2n1)NC1CCCCC1 | 14 | 9 | 4 | 5
Cc1cc(N2CCN(C)CC2)n2nc(CN3CCCCC3C)nc2n1 (stereo unspecified) | 39* | -18 | -7 | -4
COc1ccc(/C=C/c2ccc(=O)n(Cc3ccccc3)n2)cc1 | 20 | 16 | 13 | 9

Screening results from PubChem.
